Source: PubChem (Sanford-Burnham Center for Chemical Genomics)
Most compounds without a hit are left out; they make up all but 3.2% or so of the library.
CRFBP-R2 agonist: agonists of CRF-BP/CRF-R2 complex, primary screen, cell-based, HEK293, calcium dye fluorescence, uHTS. CRF-binding protein / CRF receptor 2 complex (human). calcium dye fluorescence (FLIPR); percent of saturating CRF peptide response. activation, % at 13.2 µM. 350,000 compounds, 0.46% hits. AID 588473, 2011;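 active means activation of at least 50%, plus an integration ratio under a set limit after plate pattern correction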;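 further: plate controls were neutral control wells without compound for no effect and CRF at EC100 for full effect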
FAS TE block: FAS thioesterase domain inhibitors, primary screen, biochemical, fluorescence intensity, uHTS; Fatty acid synthase (Homo sapiens), P49327; recombinant FAS-TE, OMFH fluorogenic substrate, fluorescence endpoint; inhibition, % at 15 µM; 360,000 compounds, 0.67% hits; AID 602261, 2012;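 active means compounds whose normalised, plate-corrected inhibition of enzyme fluorescence in the single-dose primary screen is 50% or more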;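 further: 0% = DMSO with enzyme and 100% = substrate without enzyme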
CRFBP-R2 block: antagonists of CRF-BP/CRF-R2 complex, primary screen, cell-based, HEK293, calcium dye fluorescence, uHTS; inhibition, % at 11.8 µM; CRF-induced calcium fluorescence; 350,000 compounds, 0.59% hits;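 active means inhibition of the ligand-induced calcium signal above about 50% at the single tested concentration, limit read from the data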
aDG glyco up: activators of alpha-DG glycosylation, primary screen, uHTS, Pro5-aDG cells, AlphaScreen; AID 624168, 2012; 360,000 compounds, 0.22% hits; activation, % at 10 µM; alpha-DG glycosylation AlphaScreen (IIH6); 0% Pro5, 100% B10-LARGE cell signal;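 active means activation of at least 8% versus controls, or a plate z-score of at least 8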;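 further: Pro5 are CHO cells carrying HIG-tagged alpha-DG that lacks glycosylation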
H9c2 protect: cardioprotection against H2O2-induced cell death, primary screen, uHTS, H9c2 cells, ATPLite luminescence; H9c2 cardiomyocytes, H2O2 injury protection, 2 h; protection from H2O2 cell death, % at 20 µM; 360,000 compounds, 0.63% hits; AID 588492, 2011;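 active means compounds giving at least 50% protection of heart cells from peroxide-induced death in the single-dose screen, raw or plate-pattern-corrected value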;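 further: 0% = DMSO wells with peroxide and 100% = DMSO wells without peroxide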
PfGluPho inh: PfG6PD enzyme inhibitors, primary screen, biochemical, fluorescence intensity, uHTS; glucose-6-phosphate dehydrogenase-6-phosphogluconolactonase (Plasmodium falciparum 3D7); PfGluPho enzyme, NADPH resazurin-diaphorase fluorescence; inhibition, % at 20 µM; 350,000 compounds, 0.78% hits; AID 504690, 2011;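 active means inhibition reaching at least a set limit at 20 µM in the primary screen, cut at about 59% in these data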;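 further: 0% = DMSO wells with substrate and 100% = DMSO wells lacking glucose-6-phosphate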
PfGluPho conf: PfG6PD inhibitors, hit retest, confirmation, biochemical, fluorescence intensity, single concentration; recombinant PfGluPho, NADPH-diaphorase-resazurin fluorescence; inhibition, % at 20 µM; shares compounds with PfGluPho inh; 2,400 compounds, 34% hits;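 active means inhibition of at least 50% at 20 µM in any single replicate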;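 further: 0% = DMSO with substrate and 100% = DMSO lacking glucose-6-phosphate substrate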
Diaphorase 10uM: diaphorase inhibitors and chemical oxidizers, confirmation, counter-screen for P. falciparum G6PD inhibitor project, biochemical, fluorescence intensity, 10 µM NADPH | shares compounds with PfGluPho inh | diaphorase-coupled resazurin reduction, NADPH 10 uM | inhibition, % at 20 µM | 820 compounds, 39% hits;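 active means average inhibition reaching 50% or more with the compound at 20 µM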;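 further: resorufin red fluorescence formed as diaphorase reduces resazurin using NADPH; 0% = DMSO with enzyme and 100% = DMSO without enzyme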
Diaphorase 30uM: diaphorase inhibitors and chemical oxidizers, confirmation, counter-screen for P. falciparum G6PD inhibitor project, biochemical, fluorescence intensity, 30 µM NADPH; Diaphorase/resazurin coupled assay, resorufin fluorescence; inhibition, % at 20 µM; shares compounds with PfGluPho inh; 820 compounds, 29% hits;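 active means inhibition averaging 50% or more, tested at 20 µM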;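 further: 0% = DMSO with enzyme and 100% = DMSO wells lacking diaphorase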
Active calls of the source: *.

COc1ccc(/C=N/OCC(=O)Nn2c(C)nc3ccccc3c2=O)cc1 was read as CRFBP-R2 agonist -1, FAS TE block -12, CRFBP-R2 block 9, aDG glyco up 0, H9c2 protect 2 and PfGluPho inh -6.
For CCCC1=C(C(=O)OCC)C(c2sccc2C)n2ncnc2N1 (stereo unspecified) the results were CRFBP-R2 agonist 1, FAS TE block -4, CRFBP-R2 block 6, aDG glyco up 0, H9c2 protect 8 and PfGluPho inh 4.
`CC(C)(C)c1cc(C(=O)NCCN2CCCC2)cc(C(C)(C)C)c1` gave CRFBP-R2 agonist -2, FAS TE block 4, CRFBP-R2 block -25, aDG glyco up 0, H9c2 protect 4 and PfGluPho inh 6.
O=C(/C=C/c1ccc(O)cc1)c1ccc(NC2=C(N3CCCCC3)C(=O)c3ccccc3C2=O)cc1 was read as CRFBP-R2 agonist 0, FAS TE block 3, CRFBP-R2 block -26, aDG glyco up 4, H9c2 protect -22, PfGluPho inh 71* and PfGluPho conf 19.
For O=C(N1CCCC1)C(F)(F)Oc1ccc(F)cc1 the results were CRFBP-R2 agonist 2, FAS TE block -3, CRFBP-R2 block 1, aDG glyco up 0, H9c2 protect -3 and PfGluPho inh -5.
For CC(C)C(=O)N1CCN(c2ccc([N+](=O)[O-])c(NC(C)c3ccccc3)c2)CC1 (stereo unspecified) the results were CRFBP-R2 agonist 0, FAS TE block 46, CRFBP-R2 block 13, aDG glyco up 0, H9c2 protect 4, PfGluPho inh 81* and PfGluPho conf 36.
For c1ccc(-c2nnnn2-c2ccccn2)cc1 the results were CRFBP-R2 agonist -1, FAS TE block -6, CRFBP-R2 block -13, aDG glyco up 0, H9c2 protect -1 and PfGluPho inh 0.
`C[C@H](CO)N1C[C@H](C)[C@@H](CN(C)C(=O)Nc2ccc(C(F)(F)F)cc2)Oc2c(NC(=O)c3ccncc3)cccc2C1=O` gave CRFBP-R2 agonist 0, FAS TE block 3, CRFBP-R2 block -5, aDG glyco up 0, H9c2 protect 7 and PfGluPho inh 38.
Cc1ccc(-n2sc3ccccc3c2=O)cc1 was read as CRFBP-R2 agonist 4, FAS TE block -14, CRFBP-R2 block 29, aDG glyco up 1, H9c2 protect -11, PfGluPho inh 115*, PfGluPho conf 101*, Diaphorase 10uM -23 and Diaphorase 30uM -23.
COc1ccc(NC(=O)Cc2coc3cc(C)c(C(C)C)cc23)cc1S(=O)(=O)N1CCOCC1 was read as CRFBP-R2 agonist -2, FAS TE block 7, CRFBP-R2 block -12, aDG glyco up 0, H9c2 protect -8 and PfGluPho inh 14.
Screening CN(C(=S)NC(=O)C1CC1)c1ccc(O)cc1 returned CRFBP-R2 agonist 0, FAS TE block -4, CRFBP-R2 block -3, aDG glyco up 0, H9c2 protect 2, PfGluPho inh 60* and PfGluPho conf -1.
`Clc1ccc2nc(-c3ccc(Cl)nc3)[nH]c2c1` gave CRFBP-R2 agonist 2, FAS TE block 3, CRFBP-R2 block -8, aDG glyco up 0, H9c2 protect -10, PfGluPho inh 110*, PfGluPho conf 55*, Diaphorase 10uM 71* and Diaphorase 30uM 57*.
For O=c1c2cc(F)ccc2sn1-c1ccccc1Cl the results were CRFBP-R2 agonist 13, FAS TE block -8, CRFBP-R2 block 19, aDG glyco up 0, H9c2 protect -28, PfGluPho inh 123*, PfGluPho conf 110*, Diaphorase 10uM -33 and Diaphorase 30uM 2.
O=C(CN1CCN(c2ccc(O)cc2)CC1)Nc1cc(S(=O)(=O)N2CCCC2)ccc1Cl was read as CRFBP-R2 agonist 10, FAS TE block -25, CRFBP-R2 block -18, aDG glyco up 1, H9c2 protect -12, PfGluPho inh 67* and PfGluPho conf 30.
O=C(CC(=O)N/N=C/c1ccc(Cl)cc1Cl)NCc1ccccc1 was read as CRFBP-R2 agonist 1, FAS TE block -2, CRFBP-R2 block 8, aDG glyco up 0, H9c2 protect -10 and PfGluPho inh 28.
`COc1ccc(N2CCN(c3ccnc4cc(Cl)ccc34)CC2)cc1` gave CRFBP-R2 agonist 0, FAS TE block 20, CRFBP-R2 block -6, aDG glyco up 0, H9c2 protect -6 and PfGluPho inh 8.
CCO[C@H]1OC(C(=O)N2CCOCC2)=C[C@@H](C)[C@@H]1CCCO was read as CRFBP-R2 agonist 2, FAS TE block -11, CRFBP-R2 block 3, aDG glyco up 0, H9c2 protect 11 and PfGluPho inh -1.
For O=C(CNc1ccc2c(c1)OCO2)N/N=C\c1cn(Cc2ccccc2)c2ccccc12 the results were CRFBP-R2 agonist -1, FAS TE block 9, CRFBP-R2 block -26, aDG glyco up 0, H9c2 protect -6, PfGluPho inh 67*, PfGluPho conf 51*, Diaphorase 10uM -10 and Diaphorase 30uM 16.
`O=C(CNC(=O)C1COc2ccccc2O1)N/N=C\c1ccc(Br)cc1` (stereo unspecified) gave CRFBP-R2 agonist -2, FAS TE block 4, CRFBP-R2 block -5, aDG glyco up 0, H9c2 protect 1 and PfGluPho inh -3.
For Cc1ccc(CS(=O)(=O)CC(C)(O)c2ccccc2)cc1 (stereo unspecified) the results were CRFBP-R2 agonist -3, FAS TE block -6, CRFBP-R2 block 11, aDG glyco up 0, H9c2 protect 6 and PfGluPho inh 15.
`O=C(COC(=O)Cn1nnc2ccccc21)Nc1ccccc1Br` gave CRFBP-R2 agonist -1, FAS TE block -13, CRFBP-R2 block 2, aDG glyco up 0, H9c2 protect 17 and PfGluPho inh 1.
For CC(C)c1ccccc1OCCNC(=S)NC(=O)c1cccnc1 the results were CRFBP-R2 agonist 0, FAS TE block 20, CRFBP-R2 block -14, aDG glyco up 1, H9c2 protect -3, PfGluPho inh 67* and PfGluPho conf 21.
